Assay results reported in PubChem BioAssay (NCI).
The panel holds about 83,000 compounds, 20% with a hit somewhere; the sample as a whole holds those more often.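 Percent growth is the endpoint: 0 to 100 indicates growth inhibition (40 means 60% inhibition), 0 means no net growth, and negative values indicate cell death.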 A number with no mark means an inactive call. Calls of active or inactive are those of the source. How the source made its calls: active means growth percent below 10; inactive means the rest.

Each molecule was assayed on SK-MEL-2 melanoma (assay: NCI-60 one-dose screen, 48 h (100 = growth as untreated, 0 = no growth, -100 = all killed)). Conditions: 10 µM unless noted.

| SMILES | growth |
| --- | --- |
| CC(=O)OC[C@]12CCC(C)(C)C[C@H]1[C@@]1(O)[C@H](O)C[C@@H]3[C@@]4(C)CCCNC(C)(C)[C@@H]4CC[C@@]3(C)[C@]1(C)CC2 | 112% |
| COC(C(=O)[C@@H](O)[C@@H](C)O)[C@@H]1Cc2cc3cc(O[C@H]4C[C@@H](O[C@H]5C[C@@H](O)[C@H](O)C(C)O5)[C@H](O)C(C)O4)cc(O)c3c(O)c2C(=O)[C@H]1O[C@H]1C[C@@H](O[C@H]2C[C@@H](O[C@H]3C[C@@H](OC)[C@H](O)C(C)O3)[C@@H](O)C(C)O2)[C@H](O)C(C)O1 (stereo partly specified) | 33.2% |
| O=C1CNC(c2ccccc2)C(c2ccccc2)N1 (stereo unspecified) | 94.7% |
| CCc1n(Cc2ccc3ccccc3c2)cc[n+]1Cc1ccc2ccccc2c1 | -55.2% (active) |
| O=C(/C=C/c1ccc(Cl)cc1)c1cccc(Nc2nc(Nc3ccccc3)nc(Nc3ccccc3)n2)c1 | 45.7% |
| C=C1C(=O)O[C@H]2[C@H]1CC/C(COC(=O)NCc1cc[nH]c1)=C\CC[C@@]1(C)O[C@@H]21 | 70.5% |
| CN1CCN(C(=O)c2ccc(NC(=O)Nc3ccc(-c4nc(N5CCOCC5)c5cccn5n4)cc3)cc2)CC1 | -8.25% (active) |
| O=C1c2cccnc2C(=O)c2c1c(C(=O)NCCn1ccnc1)c1ccccn21 | 26.6% |
| Cc1nn(-c2ccccc2)c(Oc2ccccn2)c1-c1nc2ccccc2s1 | 99.2% |
| CCN(CC)c1nc(SCc2ccccc2Cl)ncc1C | 118% |
| COc1cc(-c2nc3cc(Cl)c(Cl)cc3[nH]2)ccc1OCC(=O)N=Nc1c(O)[nH]c2ccc([N+](=O)[O-])cc12 | 102% |
